Experimental data reported in ChEMBL document CHEMBL3433997, “St. Jude Leishmania screening dataset” (2016).

Assays:
Type in all cases: functional
[1] = target: Solute carrier family 2, facilitated glucose transporter member 1 (Homo sapiens) (UniProt P11166); assay: ST_JUDE_LEISH: Cytotoxicity at 2uM final concentration against transgenic Leishmania Mexicana promastigotes LmGLUT1 that are glucose transport deficient and complemented with the human glucose transporter GLUT1. Activity is measured by DNA content using SYBR green in vitro
[2] = target: Hexose transporter 1 (Plasmodium falciparum) (UniProt O97467); assay: ST_JUDE_LEISH: Cytotoxicity at 2uM final concentration against transgenic Leishmania Mexicana promastigotes LmPfHT that are glucose transport deficient and complemented with the Plasmodium falciparum hexose transporter. Activity is measured by DNA content using SYBR green in vitro
[3] = target: Glucose transporter (Leishmania mexicana) (UniProt O61059); assay: ST_JUDE_LEISH: Cytotoxicity at 2uM final concentration against transgenic Leishmania Mexicana promastigotes LmGT2 that are glucose transport deficient and complemented with the L. Mexicana glucose transporter 2. Activity is measured by DNA content using SYBR green in vitro

Solute carrier family 2, facilitated glucose transporter member 1 (Homo sapiens), sequence (P11166 whole entry): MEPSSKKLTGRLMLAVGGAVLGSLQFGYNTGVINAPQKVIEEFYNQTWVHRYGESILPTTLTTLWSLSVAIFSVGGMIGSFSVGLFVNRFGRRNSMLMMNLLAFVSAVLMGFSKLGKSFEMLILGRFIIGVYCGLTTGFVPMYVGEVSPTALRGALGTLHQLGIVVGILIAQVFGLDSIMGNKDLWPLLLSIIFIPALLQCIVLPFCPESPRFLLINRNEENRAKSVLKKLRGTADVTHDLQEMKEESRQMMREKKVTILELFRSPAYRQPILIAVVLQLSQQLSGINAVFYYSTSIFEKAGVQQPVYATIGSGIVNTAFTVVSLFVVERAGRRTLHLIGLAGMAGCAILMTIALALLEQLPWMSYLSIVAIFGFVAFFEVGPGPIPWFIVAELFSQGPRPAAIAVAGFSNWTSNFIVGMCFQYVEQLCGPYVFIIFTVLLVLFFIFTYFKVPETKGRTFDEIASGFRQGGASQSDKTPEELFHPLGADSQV

SMILES | inhibition [1] | inhibition [2] | inhibition [3]
Oc1ccc(CCNc2nc(NCc3ccccc3-c3cccc(Cl)c3)nc(N3CCNCC3)n2)cc1 | -2.47% | -1.9% | -2.27%
CC(C)N1CCC(N(Cc2ccc(-c3ccc(C(F)(F)F)cc3)cc2)C(=O)Cn2c(SCc3cccc(F)c3F)nc(=O)c3ccccc32)CC1 | 6.03% | 4.99% | 4.15%
O=C(Nc1cccc(Cl)c1)N[C@H]1CCN(Cc2ccc(OCCCN3CCCCC3)cc2)C1 | 9.4% | 9.12% | 8.16%
CCC(CC)n1cc2c(ccc3nc(N)nc(N)c32)n1 | -1.92% | -0.91% | -4.05%
COc1ccc(Cl)cc1NC(=O)Nc1ccc2c(c1)CCN(C1CCC1)CC2 | 2.26% | 0.44% | 1.36%
CO/C(=C\C=C\c1cc2cc(Cl)c(Cl)cc2[nH]1)C(=O)NCCCN1CCN(c2cccc(OC)c2)CC1 | 8.59% | 8.04% | 9.1%
Cc1[nH]c(C)c([N+](=O)[O-])c(=O)c1-c1ccc(Oc2ccc(OC(F)(F)F)cc2)cc1 | 0.69% | 1.27% | 1.41%
COc1ccc(-n2nc(C)c3c2NC(=O)CC3c2ccccc2OCc2ccccc2F)cc1 (centres undefined) | 11.7% | 11.4% | 9.27%
CC(C)(C)CCOC(=O)N1CCc2c(cc(O)c(O)c2Cl)C(c2ccc(O)cc2)C1 (centres undefined) | -1.94% | 0.65% | 14%
Cc1nc2c(-n3cc(Cn4ccnc4)c4ccccc43)ncnc2n1-c1ccc(Cl)cc1Cl | 0.32% | 0.41% | -1%
CNC(=N)c1ccc(NC(=O)Nc2ccc(C(=N)NC)cc2)cc1 | 4.64% | 1.88% | 3.62%
Cc1cnc(C(=O)Nc2cccc(-c3csc(-c4nc5ccccc5[nH]4)c3)c2)cn1 | 5.41% | 1.2% | 3.93%
C=CC[C@H](C[C@H](O)[C@H](Cc1ccccc1)NC(=O)c1ccc(-c2cccnn2)cc1)C(=O)NC1CCCCC1 | -1.55% | -0.85% | -1.31%
COC(=O)c1ccc2nc(-c3ccc(/C=C/C(=O)NCc4ccc(Cl)c(Cl)c4)cc3)[nH]c2c1 | 3.11% | 0.43% | 4.71%
N#CCOc1c(C2CCN(CCCCNC(=O)c3ccc(-c4ccc(C(F)(F)F)cc4)cc3)CC2)ccc2c1CCCC2 | 4.16% | 3.28% | 3.28%
COc1ccc(C2CC(c3cccs3)=NN2C(=O)c2ccco2)cc1OC (centres undefined) | 5.38% | 4.8% | 4.31%
COc1cc2c(cc1OC)CN(CCCCNC(=O)c1ccc(NC(=O)c3cc(Cl)cc(Cl)c3)cc1)CC2 | 2.09% | 3.93% | 6.32%
COc1ccc(OC)c2c1CCN(CCN1CCC(C(=O)Nc3ccc(C(=O)Nc4ccc(Cl)cc4)cc3)CC1)C2 | 1.55% | 0.47% | 0.22%
O=C(Nc1ccc2c(c1)CN(Cc1ccc(N3CCCC3)o1)CCC2)c1cncs1 | 1.6% | 1.62% | -0.45%
CCCCC(=O)NC(c1cccs1)c1cc(Cl)c2cccnc2c1O (centres undefined) | 8.63% | 8.32% | 5.17%
Cc1cc(NC(=O)CCCN2CCN(c3cccc(Cl)c3Cl)CC2)ccc1N1CCN(C(C)C)CC1 | 9.52% | 5.3% | 4.97%
CCCCNC(=O)[C@@H]1CCCN1C(=O)c1ccc(O)c(-c2ccc(Cl)c(Cl)c2)c1 | 1.42% | 0.27% | -3.49%
O=C(NC1CCC(N2CCC(c3ccccc3C(F)(F)F)CC2)CC1)c1cc2ccccc2[nH]1 (centres undefined) | 8.86% | 5.68% | 31.2%
CCNc1cc(C(=O)N[C@@H](Cc2ccccc2)[C@H](O)CNCCc2cccc(C(F)(F)F)c2)cc(N2CCCC2=O)c1 | 1.16% | 1.57% | -0.87%

SMILES | inhibition [1] | inhibition [2] | inhibition [3]
O=C(NCCCCN1CCC(c2cccc3ccccc23)CC1)c1ccc(NC(=O)c2ccc(Cl)cc2)cc1 | 1.07% | 0.25% | 0.68%
COc1cc(Cc2cnc(N)nc2N)cc(OCCCC#N)c1OC | 0.61% | -1.21% | -1.3%
Cc1cc(F)ccc1[C@H]1C[C@H](N2CCOCC2)CCN1C(=O)N(C)[C@@H](C)c1cc(C(F)(F)F)cc(C(F)(F)F)c1 | 0.71% | 0.17% | -0.74%
COc1ccc(NC(=O)[C@H](CC(C)C)Nc2cc(C)nc(NCCc3ccc(F)cc3)n2)cc1 | 5.65% | 4.09% | 3.65%
COc1cccc(CN2CCCC(COC(c3ccc(F)cc3)c3ccc(F)cc3)C2)c1O (centres undefined) | 0.95% | 1.89% | -0.91%
CSC1=NC(=Nc2c(C)cccc2C)C2(CCCCC2)N1c1ccccc1Cl | -1.1% | -1.21% | -2.07%
O=c1cc(NCCCNCc2ccc(C(F)(F)F)s2)[nH]c2ccccc12 | -0.41% | 0.6% | 0.9%
O=c1cc(NCCCNCc2ccc(Cl)c(Cl)c2)[nH]c2ccc(C(F)(F)F)cc12 | 2.13% | 1.67% | 2.08%
CNC(=O)c1nc(-c2ccccc2)[nH]c1NC(C)=O | 2.72% | 3.44% | 2.17%
CCCCN(CCCC)Cc1cc(Nc2ccnc3cc(Cl)ccc23)ccc1O | 4.85% | 8.01% | 4.18%
O=S(=O)(c1c(Cl)cc(Cl)cc1Cl)N1CCCCC(c2ccc(F)c(F)c2)=N1 | 0.21% | 2.09% | 1.47%
NCCCNc1nc(Nc2ccc(C(F)(F)F)cc2F)c2c(=O)[nH]ccc2n1 | 3.4% | 3.63% | 0.74%
CCOC(=O)C1=C(C)N=c2sc(=Cc3cc(Cl)ccc3O)c(=O)n2C1c1ccc2c(c1)OCO2 (centres undefined) | 0.16% | 0.7% | 1.37%
CC(=O)Nc1ccc(CN(Cc2ccc(F)cc2)Cc2cccc(Oc3ccccc3)c2)cc1 | 3.19% | 1.73% | 0.56%
COC(=O)c1ccc(CC(C)NCC(O)c2ccc(C(O)CNC(C)Cc3ccc(C(=O)OC)cc3)cc2)cc1 (centres undefined) | -0.44% | 1.69% | 0.96%
COc1ccc2nccc([C@@H](O)CN3CCC(NC(=O)c4ccc(-c5ccc(C#N)cc5)cc4)CC3)c2c1 | 1.89% | 1.64% | 3.25%
COc1cc(NC(=O)C(c2ccc(Cl)cc2)C(C)C)cc(OC)c1OC (centres undefined) | 2.52% | 1.79% | 5.89%
CCCCc1ccc(NC(=O)Nc2ccc3c(c2)CCNCC3)cc1 | 0.82% | 2.05% | 1.65%
Cc1cccc2nc(-c3cccc(-c4cccc(NC(=O)Nc5ccccc5)c4)c3)[nH]c12 | 3.85% | 3.36% | 3.26%
N#Cc1ccc(NC(=O)N2CCCN(CCCCCNC(=O)/C=C/c3ccc(Cl)c(Cl)c3)CC2)cc1 | 1.89% | 1.77% | 5.16%
COc1ccc2nccc([C@@H](O)CN3CCC(NC(=O)C(=O)c4c[nH]c5c(C)cccc45)CC3)c2c1 | 0.46% | 0.43% | 0.45%
CN(/N=C/C=C/c1ccc(Cl)cc1)c1nc(NCCc2ccc(O)cc2)nc(N2CCNCC2)n1 | -0.76% | 0.71% | -0.16%
Oc1ccccc1CNCc1ccc(-c2cnc(N3CCCC(c4ccccc4)C3)nc2)cc1 (centres undefined) | 3.52% | 2.64% | 9.12%
COc1cccc2c1CCN(CCN1CCC(CNC(=O)c3ccc(-c4ccc(C#N)cc4)cc3)CC1)C2 | 7.68% | 3.84% | 1.38%
